From PubChem BioAssay (Tox21) come the findings set out here.

Results filed as inconclusive are left out. Entries that show only a call come without a potency. Active and inactive are the calls of the source. Unless noted, calls follow the shape of the dose curve; as a rule, active = well fitted activation curve with a large enough effect in the repeat runs; inconclusive = weak or mixed curves; inactive = no such curve, though single readings can be large or run the other way.
Also: nearly all actives have a fitted effect of over 15% in size.
Potency is read from the fitted curve at half-maximal effect.

One assay in a line: qHTS assay for small molecule agonists of the p53 signaling pathway (AID 651631; calls by dose curve). As to conditions: HCT-116 p53RE-bla reporter, beta-lactamase FRET ratio, 16 h; series mostly up to 73.3 µM. In outline: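 Testing took place in human colorectal HCT-116 cells with stable p53RE-driven beta-lactamase. After 16 h of compound exposure at 37 °C, a FRET substrate was added and fluorescence recorded 2 h later.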
In general terms: Quantitative high-throughput screening tests each substance at several concentrations.
For the compound `BrC(Br)C(Br)Br`, the Potency result is “inactive”.

For `CC1=CC[C@@]23C[C@@H]1C(C)(C)[C@@H]2CC[C@H]3C`, the Potency entry was “inactive”.

Take `Nc1nc2ccc(OC(F)(F)F)cc2s1`: the Potency is 7.5 µM (active).

For the compound `CC[C@H]1OC(=O)[C@H](C)[C@@H](O[C@H]2C[C@@](C)(OC)[C@@H](O)[C@H](C)O2)[C@H](C)[C@@H](O[C@@H]2O[C@H](C)C[C@H](N(C)C)[C@H]2O)[C@](C)(O)C[C@@H](C)CN(C)[C@H](C)[C@@H](O)[C@]1(C)O`, the Potency result was “inactive”.

For `C1=CCC2CC=CC2C1` (centres undefined), the Potency entry was “inactive”.

Take `CCCCCCCCCCCCCCCCCC(=O)OCC(CC)CCCC` (centres undefined): the Potency result is “inactive”.

Take `O=P(O)(O)Oc1ccccc1`: the Potency result was “inactive”.

In the case of `Cc1cccc(C)c1NC(=O)c1cc(S(N)(=O)=O)c(Cl)cc1O`, the Potency result is “inactive”.

Turning to `O=[N+]([O-])c1ccc2ncccc2c1`, the Potency entry is “inactive”.

Take `O=CNNC=O`: the Potency entry was “inactive”.

Consider `CNc1c2c(nn1C)CCCC2`, for which the Potency result is “inactive”.

Turning to `COc1ccc(-c2cc(C(F)F)nn2-c2ccc(S(N)(=O)=O)cc2)cc1F`, the Potency result was “inactive”.

The nature of a further assay: qHTS assay for small molecules that induce genotoxicity in human embryonic kidney cells expressing luciferase-tagged ATAD5 (AID 651632). As to conditions: HEK293T ATAD5-luciferase induction, 16 h; series mostly up to 83.3 µM. The method in brief: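 Reporter cells (HEK293T) express luciferase-tagged ATAD5, a protein that accumulates after DNA damage. Treat 16 hr at 37C/5% CO2, add Amplite, wait 30 min at RT, and read luminescence.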
As for `C=C(C)C(=O)OCCC(F)(F)C(F)(F)C(F)(F)C(F)(F)C(F)(F)C(F)(F)F`, the Potency entry was “inactive”.

`CC1CCc2nccnc21` (centres undefined): the Potency result is “inactive”.

Consider `O=C(C(=O)c1ccco1)c1ccco1`, for which the Potency entry is “inactive”.

Consider `CC1C(C)(C)C2=C(C(=O)CCC2)C1(C)C` (centres undefined), for which the Potency result was “inactive”.

For the compound `Cc1cccc2sc(N)nc12`, the Potency entry was “inactive”.

As for `O=c1[nH][nH]c(=O)c2cc([N+](=O)[O-])ccc12`, the Potency entry was “inactive”.

Take `CCCCCCOC(=O)CCCCC`: the Potency entry is “inactive”.

Regarding `O=NN(CCCl)C(=O)NCCCl`, the Potency entry was “inactive”.

As for `O=S(=O)(O)CO`, the Potency result is “inactive”.

With `CC(C)(O)c1coc(S(=O)(=O)NC(=O)Nc2c3c(cc4c2CCC4)CCC3)c1`, the Potency result was “inactive”.

As for `Nc1ccn([C@H]2CS[C@@H](CO)O2)c(=O)n1`, the Potency result was “inactive”.

As to `Nc1ccc(S(=O)(=O)NCc2ccccc2)cc1`, the Potency entry was “inactive”.

On to `Nc1ccc(N=Nc2ccc(N)cc2)cc1`, for which the Potency was 5.44 µM (active).

Regarding `O=c1[nH]c2cc(C(F)(F)F)c(N3CCOCC3)cc2n(CP(=O)(O)O)c1=O`, the Potency result is “inactive”.

Turning to `CC(O)Cn1cnc2c1c(=O)n(C)c(=O)n2C` (centres undefined), the Potency entry is “inactive”.

Take `CCN(CC)CCOC(=O)C(c1ccccc1)c1ccccc1`: the Potency entry is “inactive”.

Regarding `O=C(O)CN1C(=O)c2cccc3cccc(c23)C1=O`, the Potency entry is “inactive”.

With `CC(C)COC(=O)COc1cc(Cl)c(Cl)cc1Cl`, the Potency entry is “inactive”.

In the case of `C[C@H](CS)C(=O)N1CCC[C@H]1C(=O)O`, the Potency result was “inactive”.

Regarding `CCCCCCC(CO)CCCC` (centres undefined), the Potency result is “inactive”.

As to `CC(=O)OC(C)C[N+](C)(C)C` (centres undefined), the Potency result was “inactive”.

`CN=C(N)NC(=O)Nc1c(C)cccc1C`: the Potency entry is “inactive”.

With `CSSc1ccoc1C`, the Potency result was “inactive”.

In the case of `CCCCCCCC(=O)OCCCCCC`, the Potency entry is “inactive”.

Regarding `CC(C)(C)S`, the Potency entry is “inactive”.

Turning to `BrC(Br)C(Br)Br`, the Potency entry is “inactive”.

As for `CC1=CC[C@@]23C[C@@H]1C(C)(C)[C@@H]2CC[C@H]3C`, the Potency entry is “inactive”.

For `Nc1nc2ccc(OC(F)(F)F)cc2s1`, the Potency was 11.9 µM (active).

Consider `CC[C@H]1OC(=O)[C@H](C)[C@@H](O[C@H]2C[C@@](C)(OC)[C@@H](O)[C@H](C)O2)[C@H](C)[C@@H](O[C@@H]2O[C@H](C)C[C@H](N(C)C)[C@H]2O)[C@](C)(O)C[C@@H](C)CN(C)[C@H](C)[C@@H](O)[C@]1(C)O`, for which the Potency entry is “inactive”.

In the case of `C1=CCC2CC=CC2C1` (centres undefined), the Potency result is “inactive”.

For the compound `CCCCCCCCCCCCCCCCCC(=O)OCC(CC)CCCC` (centres undefined), the Potency entry was “inactive”.

For the compound `O=P(O)(O)Oc1ccccc1`, the Potency result is “inactive”.

For the compound `Cc1cccc(C)c1NC(=O)c1cc(S(N)(=O)=O)c(Cl)cc1O`, the Potency result was “inactive”.

Consider `O=[N+]([O-])c1ccc2ncccc2c1`, for which the Potency entry is “inactive”.

For the compound `O=CNNC=O`, the Potency entry was “inactive”.

For `CNc1c2c(nn1C)CCCC2`, the Potency result was “inactive”.

Turning to `COc1ccc(-c2cc(C(F)F)nn2-c2ccc(S(N)(=O)=O)cc2)cc1F`, the Potency result was “inactive”.
